Molecules are shown by their SMILES. In all, about 69,000 compounds went through this assay and about 420 (0.61%) showed an effect of 50% or more. Only a selection was taken, and strong results are over-represented in it overall.

This experiment deals with T1, Histidine--tRNA ligase (Leishmania infantum) (UniProt A4I591).
T1 sequence (whole entry): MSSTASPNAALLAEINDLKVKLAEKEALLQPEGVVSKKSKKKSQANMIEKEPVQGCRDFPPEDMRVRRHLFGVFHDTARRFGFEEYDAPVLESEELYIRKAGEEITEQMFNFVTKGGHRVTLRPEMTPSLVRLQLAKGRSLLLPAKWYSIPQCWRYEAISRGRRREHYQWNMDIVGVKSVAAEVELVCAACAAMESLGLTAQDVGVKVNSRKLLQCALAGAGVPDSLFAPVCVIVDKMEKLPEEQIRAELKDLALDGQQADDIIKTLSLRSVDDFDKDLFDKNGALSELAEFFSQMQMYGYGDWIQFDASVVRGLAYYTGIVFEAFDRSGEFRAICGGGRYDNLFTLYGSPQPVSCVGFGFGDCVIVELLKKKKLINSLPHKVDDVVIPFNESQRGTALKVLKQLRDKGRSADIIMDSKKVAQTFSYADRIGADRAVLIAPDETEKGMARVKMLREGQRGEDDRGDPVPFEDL
The experiment in a line: Leishmania infantum Histidine tRNA synthetase (LdHisRS). The experiment is classed as functional. Also noted: scale not given: in the data most compounds retested in dose-response had high values. The conditions noted are these: 30 µM.
Regarding `Cn1nc2c(cc1=O)CN(Cc1nc(-c3cccs3)no1)CC2`, the Percent Effect was 20.3%.

In the case of `CCc1cc(N2CCC(F)(F)CC2)n2nc(C)c(C)c2n1`, the Percent Effect was determined as 61.7%. Under `Cc1ccc(CN2CC[C@@H]3[C@@H](CO[C@H]3CN3CCN(C)CC3)C2)s1` stands -11.1%; under `Cc1occc1C(=O)N1C[C@@H](OCc2cccnc2)[C@H]2OCCC[C@@H]21`, 28.2%; under `Cn1cc(C(=O)N2CC[C@@H]3[C@@H]2CCN3c2ncc(F)cn2)cn1`, 14.3%. The value for `N#Cc1ccsc1N1CCC(Sc2ccncc2)C1=O` (stereo not given) was 53.1%; that for `N#Cc1ccc(OC[C@]23COC[C@H]2CN(c2ncccn2)C3)nc1` was 5.56%; that for `COc1cccn(CC(=O)N2CCC3(CCNCC3)C2)c1=O` was 116%. `c1cnc(N2CCO[C@H]3[C@H](OCc4cccnc4)CC[C@@H]32)nc1`: the Percent Effect worked out at -9.73%. Take `COCC(=O)N1CC[C@H]2N(C)CC[C@@]2(C(=O)Nc2ccccc2)CC1`: the Percent Effect amounted to 15.4%.

For the compound `Cc1cccc(CN2C[C@@H]3OCCN(CC(=O)N(C)C)[C@@H]3C2)c1`, the Percent Effect is 13.5%.

As to `CC(C)=CCN1CCN(Cc2nccn2C)[C@H]2CS(=O)(=O)C[C@H]21`, the Percent Effect is 11.2%.

In the case of `COc1cccc(CN2CCN(CC(C)C)C(=O)C2C)c1O` (stereo not given), the Percent Effect was determined as 98.9%. Under `O=C(C1CCOC1)N1CCC(OCc2ccccc2)CC1` (stereo not given) stands 16.8%; under `COC(=O)N1C[C@H]2CC[C@@H]1CN(Cc1cscn1)C2`, 22.9%. Turning to `Cc1noc([C@@]23CCO[C@@H]2CCN(C(=O)CCC(C)C)C3)n1`, the Percent Effect was found to be 5.56%. In the case of `CN(C[C@@H]1CCC[C@@H]2CN(c3ncccn3)C[C@@H]21)C1CC1`, the Percent Effect came to 23.3%. In the case of `c1cncc(NCCNC2CCSCC2)c1`, the Percent Effect came to 8.57%. Under `CCCSCC(=O)N1C[C@H]2CC[C@@H]1CN(c1ncccn1)C2` stands 4.17%. The value for `O[C@@H]1C[C@@](CNCc2ccccn2)(COc2cccnc2)C[C@@H]1O` was 12.2%; that for `CN(C(=O)c1cccnc1)C1CCCN(CCc2ccccc2)C1` (stereo not given) was -1.64%. `C[C@@H]1C[C@H]2CN(C(=O)c3ccncn3)C[C@H]2O1`: the Percent Effect came to -2.56%. The value for `O=C(c1cnccn1)N1CCN2C[C@H](OCc3ccccc3)C[C@H]2C1` was 15.1%; that for `CCOC1CCN(C(=O)NCc2ccc(C(=O)N(C)C(C)C)cc2)CC1` was 16.7%; that for `CC(C)CNc1nc(C(=O)/N=c2\[nH]nc(C(C)(C)C)s2)cs1` was 1.91%. Under `Cc1cccc2c1nc(COCC(=O)O)n2-c1cnc(N)cn1` stands 68.3%; under `CCS(=O)(=O)c1ccc(N2CCC(N)CC2)cc1`, 11.6%; under `O=C1CC(c2ccc(C(=O)O)cc2)c2ncn(-c3ccccc3Cl)c2N1` (stereo not given), 45%. Consider `O=C1NCC(C(=O)Nc2ccc(=O)n(Cc3ccccc3Cl)c2)N1` (stereo not given), for which the Percent Effect was 92.8%. The value for `CC1(C)[C@H]2CC=C(CN3CCCn4nc(CNS(C)(=O)=O)cc4C3)[C@@H]1C2` was 10.6%; that for `COc1ccc(NC(=O)Cn2nc(C)c(C(C)=O)c2C)cc1` was 52.2%; that for `CCCS(=O)(=O)N1C[C@@H](c2nc(C)no2)C[C@H]2OCC[C@H]21` was 11.7%.

Regarding `Cn1nc2c(cc1=O)CN(Cc1nnc(C3CC3)o1)CC2`, the Percent Effect worked out at 97.9%.

Regarding `CCOc1nnc(CN(C)C2CCCN(c3ccc(C)nn3)C2)s1` (stereo not given), the Percent Effect is 27%. For `CCCc1ccc(CN2CCC3(CC2)CNC(=O)C3)o1`, the Percent Effect was 11.7%. The value for `O=S1(=O)C[C@@H]2[C@H](C1)N(S(=O)(=O)N1CCCC1)CCN2Cc1ccccc1` was 19.2%.

With `O=C1CN(C(=O)c2cc(-c3ccco3)nc3c(Cl)cccc23)CCN1`, the Percent Effect was found to be 81.7%.

For the compound `CC(C)(C)c1cc(NC(=O)CN2CCc3cncnc3C2)on1`, the Percent Effect was 19.6%. For the compound `CCN(Cc1ccc(O)c(C(=O)O)c1)CC1CCCO1` (stereo not given), the Percent Effect is 16.4%. For the compound `CC(CCc1ccccc1)NC(=O)CN1CCOCC1` (stereo not given), the Percent Effect stood at 1.49%. Under `c1csc(N2CCN(c3ncnc4sccc34)CC2)n1` stands 27.1%; under `CCn1nc2c(cc1=O)CN(Cc1nc(-c3cccnc3)no1)CC2`, 14.7%; under `COc1ccccc1S(=O)(=O)N1CCN(C)[C@@H]2CS(=O)(=O)C[C@@H]21`, -6.67%. Under `Nc1cc(N2CCCC(COc3ccc(F)cc3)C2)ncn1` (stereo not given) stands 28.9%. Under `Cc1ncsc1CN1CC[C@H]2OCC[C@@]2(C(=O)N2CCCO2)C1` stands 16.8%; under `COCc1ccccc1CNc1nnc(C)c(C)c1C#N`, 12.3%; under `Cc1occc1CN(C)C(=O)Nc1ccc(=O)n(C)c1`, 102%. As for `c1cc(-c2ccc3c(c2)C2(CCNCC2)CC3)ccn1`, the Percent Effect came to 13.8%. `Cc1cc(=O)n(CC(=O)Nc2ccc(Cl)cc2)nc1C`: the Percent Effect is 7.2%.

On to `COCCN1CCN(C(=O)c2ccc(COC)o2)[C@H]2CS(=O)(=O)C[C@H]21`, for which the Percent Effect was 21.3%. The value for `Cc1cc(C)cc(NC(=O)Nc2c(O)oc3ccccc3c2=O)c1` was 16.1%.

Take `O=C1CC(c2ccccc2Br)c2sc(N3CCOCC3)nc2N1` (stereo not given): the Percent Effect was 87.5%. For `Cn1cc(C(=O)N2CC[C@@H]3[C@@H]2CCN3Cc2cccc(C#N)c2)cn1`, the Percent Effect came out at 3%.

For `Cc1nnc(NCC2(c3ccccc3)CC2)c(C#N)c1C`, the Percent Effect stood at 9.62%. The value for `O=C1C[C@H]2[C@@H](CCN2C(=O)Cc2ccccc2)N1Cc1cccnc1` was 9.62%.

For the origin of these results see ChEMBL document CHEMBL3988442, “University of Dundee, Small-Polar-MMV Screening Library” (2021).
